# Results reported in the supplement of paper PMC7156485.
# ± gives the standard deviation of the averaged measurements.
# Tested on: HCC1569
# Assay: cell number relative to DMSO (% of DMSO); higher = more cells (less growth inhibition / toxicity)
# Settings: concentration: 10 µM; 24 h
# Summary of the method: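 In 384-well plates holding 800 HCC1569 or TDF cells per well in RPMI with 10% FBS, compounds were tested at 10 µM for 24 h at 37 °C in triplicate. Fixation used 3.7% formaldehyde. Staining used a rabbit anti-H1.0 antibody with an AlexaFluor 647 secondary, plus DAPI. Each value, H1.0 nuclear intensity or cell number, is a median of replicates shown as percent of the plate control, and HCC1569 values were smoothed for positional effects.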
# 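Note: TDF denotes transformed human dermal fibroblasts of mesenchymal origin.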
row,Compound,cell number
1,Cn1cnc2c(NCc3ccccc3)nc(NCCO)nc21 [Olomoucine],100
2,CCCCCC=CCC=CCCCCCCCC(=O)O [Linoleic acid],102
3,"CCCn1c(=O)c2c(ncn2C)n(CCC)c1=O [1,3-Dipropyl-7-methylxanthine]",99.5
4,CS(=O)(=O)O.CSc1ccc2c(c1)C(N1CCN(C)CC1)Cc1ccccc1S2 (configuration not stated) [Methiothepin mesylate],91.1
5,CNCCC(Oc1ccc(C(F)(F)F)cc1)c1ccccc1 (configuration not stated) [Fluoxetine],99.3
6,CC(N)(COP(=O)(O)O)C(=O)O (configuration not stated) [2-methyl-O-phosphonoserine],97.7
7,CC1=C(C(=O)O)N2C(=O)C(NC(=O)C(N)C3=CCC=CC3)C2SC1 (configuration not stated) [Cephradine],100
8,CN(C)c1nc(N(C)C)nc(N(C)C)n1 [Altretamine],103.1 ± 0.68
9,C=C(CC)C(=O)c1ccc(OCC(=O)O)c(Cl)c1Cl [Ethacrynic Acid],100
10,Cl.Cl.NCCC(=O)NCCc1cnc[nH]1 [Carcinine dihydrochloride],97.3
11,CN(Cc1cnc2nc(N)nc(N)c2n1)c1ccc(C(=O)NC(CCC(=O)O)C(=O)O)cc1 (configuration not stated) [Methotrexate],81.7
12,CSc1nc2ccc3nc(NC(=O)C(c4ccccc4)c4ccccc4)sc3c2s1,103
13,COc1ccccc1N1CCN(CCCNc2cc(=O)n(C)c(=O)n2C)CC1.Cl [Urapidil hydrochloride],101
14,CCOC(=O)OC(C)OC1=C(C(=O)Nc2ccccn2)N(C)S(=O)(=O)c2ccccc21 (configuration not stated) [Ampiroxicam],105
15,CC1Cc2ccccc2N1NC(=O)c1ccc(Cl)c(S(N)(=O)=O)c1 (configuration not stated) [Indapamide],106
16,CCCC(=O)Oc1ccc2[nH]c(C(=O)c3cc4ccccc4[nH]3)cc2c1 [PDGF Receptor Tyrosine Kinase Inhibitor II],86.9
17,COc1cc2ncnc(Nc3ccc(Cl)cc3F)c2cc1OC.Cl,83.3
18,O=C(NCCCN1CCOCC1)c1cnn2c(-c3ccccc3)cc(-c3ccccc3)nc12,95.3
19,CCC=CCC=CCC=CCC=CCC=CCCCC(=O)O,98

row,Compound,cell number
1,CN1CCN(C2Cc3ccccc3Sc3ccc(Cl)cc32)CC1.O=C(O)C=CC(=O)O (configuration not stated),82
2,N=C(N)c1ccc(OCCCCCOc2ccc(C(=N)N)cc2)cc1 [Pentamidine],101
3,COc1ccc(-c2cc3c(C)nc(N)nc3n(C3CCC(OCCO)CC3)c2=O)cn1 (configuration not stated),35
4,CN(C)CC(C)(C)CNc1nn2c(-c3ccccc3)nnc2cc1C1CCC1,101
5,S=C(NCc1ccc2c(c1)OCO2)N1CCN(c2ncnc3c2oc2ccccc23)CC1,65.5
6,CC1=C(C)C(=O)C(CCCCC#CCCCC#CCO)=C(C)C1=O,99.09 ± 0.2
7,O=C1c2ccccc2-c2n[nH]c3cccc1c23 [JNK Inhibitor II],91.4
8,COc1cc2ccc(=O)oc2cc1O [Scopoletin],101
9,CC(=O)NC(CSCC=C(C)CCC=C(C)C)C(=O)O (configuration not stated),101
10,COc1ccc(CC(N)C(=O)NC2C(CO)OC(n3cnc4c(N(C)C)ncnc43)C2O)cc1 (configuration not stated) [Puromycin],24.1 ± 7.4
11,CCN1CCN(C(=O)NC(C(=O)NC2C(=O)N3C(C(=O)O)=C(CSc4nnnn4C)CSC23)c2ccc(O)cc2)C(=O)C1=O (configuration not stated) [Cefoperazone acid],100
12,Nc1ccc(S(=O)(=O)Nc2ncccn2)cc1 [Sulfadiazine],101
13,CC(F)(F)CN1CCOc2c(nn(-c3ccccc3Cl)c2-c2ccc(Cl)cc2)C1=O,104
14,C[N+](C)(CCCCCC[N+](C)(C)CCCN1C(=O)c2cccc3cccc(c23)C1=O)CCCN1C(=O)c2cccc3cccc(c23)C1=O.[Br-].[Br-],100
15,CC(=O)C1(O)CCC2C3CCC4=CC(=O)CCC4(C)C3CCC21C (stereo not drawn) [17alpha-hydroxyprogesterone],98.8
16,CCOC(=O)CNC(=O)[C@@H]1CCCN1C(=O)Cc1ccccc1,102
17,COc1ccc(C2CC(c3ccccc3)=NN2c2ccc(S(N)(=O)=O)cc2)cc1 (configuration not stated),95.8
18,O=C(c1ccc2c(c1)OCCO2)N1CCCCC1,105
